From PubChem BioAssay (EPA / NIEHS)
Active and inactive are the calls of the source. How the source made its calls: active means hit-call score of the fitted dose curve at least 0.9, where 1 is the maximum; inactive means score below 0.9.

Assay: ATG_CRE_CIS: Attagene CIS-FACTORIAL HepG2 Assay for human cAMP Responsive Element (CRE) binding protein 3 (AID 2282926)
Details: HepG2 CRE cis-reporter, Attagene multiplexed mRNA; actives raise or lower the signal
Outline: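 Cells carrying cis-regulated reporter constructs respond through their own endogenous factors. After 24 h treatment, RNA is reverse-transcribed, amplified, labelled and sized by capillary electrophoresis; up- and down-regulation are both scored against vehicle.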

Structure (SMILES)	outcome	AC50
C=CC(=O)OCC(CO)(COCC(COC(=O)C=C)(COC(=O)C=C)COC(=O)C=C)COC(=O)C=C	inactive	
FC(F)(F)C(F)(F)C(F)(F)Br	inactive	
COCC1CCC(CO)CC1 (stereo not given)	inactive	
C=COC(=O)C(C)(C)CCCCCC	inactive	
CCCCc1ccc2ccccc2c1S(=O)(=O)O	inactive	
C=Cc1ccc(O)c(OC)c1	inactive	
FC(F)=C(F)C(F)(F)C(F)(F)C(F)(F)C(F)F	inactive	
NS(=O)(=O)O	inactive	
O=C1c2ccc(O)c(O)c2C(=O)c2c(O)ccc(O)c21	inactive	
CCOC(=O)CN[C@@H](C(=O)N1CC[C@H]1C(=O)NCc1ccc(/C(N)=N/O)cc1)C1CCCCC1	inactive	
CC(C)CCOCCC(C)C	inactive	
C=CC(=C)CC/C=C(\C)CCC=C(C)C	inactive	
Cc1ccc(N=Nc2c(O)ccc3ccccc23)c(C)c1	inactive	
C=CC(=O)OCCN(CC)CC		26.9 µM (active)
Cc1ccc(S(=O)(=O)O)cc1	inactive	
CCCCCCCCCCCCOC(=O)c1cc(O)c(O)c(O)c1	inactive	
CCCCCCCCCCCCCCCC(=O)OC	inactive	
CC1CCC(CO)CC1 (stereo not given)	inactive	
CCCCCC(C)OC(=O)COc1ccc(Cl)c2cccnc12 (stereo not given)	inactive	
FC(F)(F)N1C(F)(F)C(F)(F)OC(F)(F)C1(F)F	inactive	
C/C=C/C(=O)C1=C(C)CCCC1(C)C		34.4 µM (active)
CCc1ccccc1O	inactive	
CNNCc1ccc(C(=O)NC(C)C)cc1	inactive	
CCCCCCCCCCCC[N+](C)(C)CCCCCCCCCCCC	inactive	
Cc1cc(=O)oc2cc(O)ccc12	inactive	
